# AmpC inh no detg – AmpC beta-lactamase inhibition without detergent; AID 485341; AmpC nitrocefin hydrolysis, absorbance 480 nm, 0.0001% Triton; 330,000 compounds, 0.52% hits; Potency, µM (titrated, usually from 57.1 µM), inactives show at the top dose activity change, negative = inhibition, most hits filed as inhibitors;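 further: potency means the concentration at half of the fitted maximal effect; plate controls were no compound for no effect and no enzyme for full effect; nearly all actives have a fitted effect of over 20% in size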
# Target sequence (P00811 whole entry, looked up): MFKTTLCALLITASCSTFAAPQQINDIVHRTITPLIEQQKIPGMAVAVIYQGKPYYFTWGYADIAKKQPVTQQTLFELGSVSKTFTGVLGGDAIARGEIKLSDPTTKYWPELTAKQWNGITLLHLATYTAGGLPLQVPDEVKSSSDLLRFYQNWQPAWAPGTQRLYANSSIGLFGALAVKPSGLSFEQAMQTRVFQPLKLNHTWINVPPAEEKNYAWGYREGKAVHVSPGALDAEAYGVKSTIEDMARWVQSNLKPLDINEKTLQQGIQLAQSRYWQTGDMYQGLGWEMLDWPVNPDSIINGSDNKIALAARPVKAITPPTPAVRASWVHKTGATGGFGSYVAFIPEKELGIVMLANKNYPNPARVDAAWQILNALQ
#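 20 mM phosphate pH 7.0 + 0.01% (detergent screen) or 0.0001% Triton X-100; 5.3 nM AmpC reagent; cpd preinc 15 min RT; nitrocefin (800 uM stock) to start; A480 q20 s × 4 min; Activity was normalised to no-enzyme and no-compound control wells.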
# Shiga inhibitor – blocks Shiga toxin action in Vero cells; Vero cells, Shiga toxin protein synthesis inhibition reporter; inhibition, % at 38.7 µM; 290,000 compounds, 9.2% hits; in the data active means inhibition mostly above about 28%, no sharp cut-off; inactive means mostly below about 43%; further: 0% is about no effect
# NS1 function inh – influenza NS1 inhibition; 270,000 compounds, 0.4% hits; Potency, µM (series often up to 46.1 µM), for the others: top-dose activity, positive = more growth; AID 2326; calls by dose curve; further: potency means the concentration at half of the fitted maximal effect; actives are rising curves; nearly all actives have a fitted effect of over 50% in size
#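 Compounds were scored for reversing the slow growth caused by influenza A NS1 in S. cerevisiae, measured by optical density at 600 nm. Assay medium contained 2% galactose at pH 6.0; NS1-free yeast of the same strain were the positive control.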
# AmpC inh detg – AmpC beta-lactamase inhibition with detergent present; Potency, µM (series often up to 114 µM), for the others: at the top dose activity change, negative = inhibition, usual class: inhibitors; P00811; 370,000 compounds, 0.041% hits; AmpC hydrolysis of nitrocefin, absorbance 480 nm, 0.01% Triton;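 further: potency means the concentration at half of the fitted maximal effect; 0% = no-compound wells and -100% = no-enzyme wells; nearly all actives have a fitted effect of over 25% in size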
#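 AmpC (5.3 nM in the dispensed reagent) in 20 mM phosphate pH 7.0 with 0.01% (detergent screen) or 0.0001% Triton X-100 was preincubated with compounds for 15 min at room temperature. Nitrocefin was then added from an 800 uM solution, and hydrolysis was followed at 480 nm.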
# CHX counter – counter-screen for Shiga toxin inhibitors: cycloheximide protein synthesis inhibition. cell reporter, cycloheximide protein synthesis inhibition counterscreen. max response, %. 300,000 compounds, 12% hits. AID 2314; in the data active means max response mostly above about 13%, no sharp cut-off; inactive means mostly below about 14%; further: read at 38.3 µM for the half of the compounds with a filed dose; 0% is about no effect
# Starred values were filed as active, the others as inactive; ? = inconclusive; / = no result shown; + = active, no number. The sample as a whole holds a higher share of hits than the screen did. Unless noted, the call rests on the fitted dose curve; in most records, active means well fitted curve in the direction sought with a large enough effect; inconclusive means small, poorly fitted or top-dose-only effect, or another doubt; inactive means no such curve, though single readings can be large; an effect the other way counts as inactive or inconclusive.
SMILES,AmpC inh no detg,Shiga inhibitor,NS1 function inh,AmpC inh detg,CHX counter
Nc1nonc1C(=O)NCCNCc1cccc(Cl)c1Cl,/,/,/,-4.3%,/
Cc1ccc(C(=O)NC(=S)NCCCN2CCOCC2)cc1,-25.5%,50.4*,2.2%,0.3%,20.3
Cc1c2cnn(-c3ccccc3)c(=O)c2c(C)n1CC(=O)Nc1ccccc1Br,/,/,/,19.7%,/
O=C(CSC1=NNC(c2ccccn2)S1)Nc1cccc(Cl)c1 (stereo not drawn),?,61.8*,-105.7%,-4.6%,40.2*
CCC(=O)N(C)CCc1cc2c(c(OC)c1/C=N/NC(=O)c1ccc(Br)cc1)OCO2,102.0%,-9.6,-0.9%,?,-1.4
Nc1ccccc1OCCOc1ccccc1N,-13.3%,31.3,6.4%,-21.2%,20.2*
C/C(=N\NC(=S)NCc1ccccc1)c1cccs1,-23.6%,134.9*,/,-5.7%,34.5*
Cc1cccc(NC(=O)c2ccc([N+](=O)[O-])o2)c1C,-10.4%,-14.0,/,1.3%,-4.0
CC1CCc2c(sc(NC(=O)C3c4ccccc4Oc4ccccc43)c2C(=O)OC(C)C)C1 (stereo not drawn),/,/,/,14.2%,/
COc1cc(/C=N/NC(=O)c2ccoc2C)ccc1O,-12.8%,59.1,-6.2%,-11.0%,37.3*
Nc1ccc(C(=O)Nc2ccc(OC(F)(F)C(F)F)c(NC(=O)c3ccc(N)cc3)c2)cc1,-29.7%,16.5,21.6%,-3.0%,17.5*
CCCCc1ccc(NC(=O)c2cnccn2)cc1,-0.6%,61.0*,/,2.4%,37.0*
O=C(CSc1ccccc1C(=O)NCc1ccccc1)NC1CCCCCCC1,-18.0%,-1.5,-15.9%,2.0%,-1.2
O=C1O/C(=C/c2ccccc2)c2ccccc21,-24.1%,+,-27.4%,1.2%,65.1*
COc1ccc(N2CCN(C(=O)COC(=O)CNC(=O)c3cccc(OC(F)F)c3)CC2)cc1,10.9%,/,/,-7.0%,/
Cc1ccc2oc(-c3cccc(NC(=O)Cn4cnc5c(=O)n(C)c(=O)n(C)c54)c3)nc2c1,-15.5%,137.4*,/,-5.8%,34.2*
C/C(=N/Nc1ncc(Br)cn1)c1ccc(Br)cc1,-15.7%,33.3,-7.9%,1.1%,2.4
COc1ccc(-c2csc(NC(=O)CSc3nc(SC)ns3)n2)cc1,-43.1%,57.2*,8.2%,?,39.2*
COc1cc(CO)c(Br)cc1OCC(=O)Nc1ccccc1C,-20.9%,28.8,/,-0.7%,31.8*
COc1cccc(/C=N/NC(=O)C(C)Cn2cnc3ccccc32)c1 (stereo not drawn),-17.7%,20.8,4.9%,-9.2%,10.2
Cc1cc(C)c(C(=O)CN2C(=O)NC3(CCCCCC3)C2=O)cc1C,-18.4%,40.8*,/,-2.2%,53.2*
CN(C)Cc1c(C(C)(C)O)[nH]c2ccc(C(F)(F)F)cc12,-4.4%,/,/,/,/
CC(OC(=O)C1CC(=O)N(Cc2ccco2)C1)C(=O)Nc1cccc(C#N)c1 (stereo not drawn),-12.1%,/,/,-13.0%,/
COc1ccc(C(=O)Nc2ccc(C(=O)N3CCCC3)cc2)cc1[N+](=O)[O-],13.4%,12.4,-4.1%,-1.2%,-0.4
Cc1ccc(CCNC(=O)c2c(C)oc3ncn(CC(C)C)c(=O)c23)cc1,/,/,/,-1.3%,/
SMILES,AmpC inh no detg,Shiga inhibitor,NS1 function inh,AmpC inh detg,CHX counter
O=C(NCc1ccco1)Oc1ccccc1,/,16.5,3.5%,-2.4%,1.5
Cc1nc2ccccc2c2oc(C(=O)N3CCC(C)CC3)cc12,109.0%,60.3*,-18.3%,-13.2%,20.4*
CC(=O)Nc1ccc2c(c1)nc1n2CCOC1,-5.1%,13.9,-0.8%,-0.4%,0.2
Clc1ccccc1-c1nc(-c2ccc(Br)o2)no1,-27.7%,129.5*,-14.6%,-3.8%,37.4*
CCC(=O)Nc1cc(-c2nc3cc(C)cc(C)c3o2)ccc1C,/,/,/,3.5%,/
Cc1ccc(N2C(=O)C3C(C2=O)N2C(c4cccs4)C4C(=O)N(c5ccc(C)cc5)C(=O)C4N2C3c2cccs2)cc1 (stereo not drawn),18.6%,-2.3,2.51µM*,-11.0%,-3.2
O=C(N/N=C/c1ccccc1F)c1cccc2ccccc12,-4.2%,39.7*,-2.1%,-5.4%,20.8
COc1cccc(-c2nn(Cc3ccccc3)cc2CO)c1,-0.2%,89.6*,-1.4%,2.0%,45.3*
COc1ccc(-c2noc(CC(=O)Nc3ccc(F)cc3F)n2)cc1,/,/,/,18.6%,/
CCn1nccc1C(=O)Nc1ccc(Cl)cn1,2.6%,70.2*,6.1%,-1.4%,59.9*
CCn1c(C)nc2c(C)[n+](CC(=O)c3ccc(Br)cc3)ccc21,-12.5%,61.2*,0.7%,0.7%,24.6*
O=C(CSc1ncccc1C(=O)O)c1ccc2ccccc2c1,-28.2%,100.3*,0.3%,0.8%,45.3*
COc1ccc(-c2nc(=S)[nH][nH]2)cc1,-17.7%,108.0*,11.8%,?,12.6*
O=C(CCn1c(=O)sc2ccccc21)Nc1nccs1,-26.0%,39.9,-2.6%,-14.8%,33.0*
COC(=O)c1ccc2c(=O)n(CCCCCC(=O)NCCNC(C)=O)c(=O)[nH]c2c1,0.1%,-4.0,/,2.3%,-1.5
Cc1noc(C)c1COc1ccc(C(=O)OCC(=O)c2ccc3c(c2)OCCO3)cc1,-20.3%,1.6,2.6%,-2.1%,12.1
Fc1ccc(-c2nnc(CSc3nnc4ccccn34)o2)cc1,-14.4%,22.3,1.5%,-5.4%,39.6*
CCOC(=O)Nc1ccc(Oc2ccccc2)cc1,-16.7%,120.9*,-29.5%,1.9%,36.2*
Cc1ccc(OCCc2csc(N)n2)cc1,-27.8%,54.1*,/,5.5%,34.2*
Cc1cccc(NC(=O)CSc2nnc(-c3ccccc3C)o2)c1,-14.6%,68.8*,-3.5%,-5.9%,36.9*
CC1CC=CC2C1C(=O)N(Cc1ccccc1)C2c1ccc(-c2ccoc2)cc1F (stereo not drawn),/,-5.3,/,/,8.0
Cc1cccc(NC(=O)N2CCCCCC2)c1,-11.5%,55.9*,0.3%,2.2%,38.0*
O=C(CN(c1ccccc1)S(=O)(=O)c1ccccc1)Nc1ccc(F)cc1,-53.9%,-6.2,-0.9%,2.4%,-0.7
O=C(CSc1nccn1Cc1ccc(Cl)cc1)NC1CCCC1,/,/,/,-8.1%,/
C=C(C)CN(CC#N)CC(=C)C,/,/,-1.0%,/,/
CN(C)c1ccc(C(=S)N2CCNCC2)cc1,-19.8%,8.1,16.2%,-0.3%,2.5
Cc1c(C(=O)N2C[C@@H](C)O[C@@H](C)C2)oc2c(F)cccc12,1.2%,70.3*,-17.4%,0.0%,40.0*
O=S1(=O)CCC(NC(=S)Nc2ccc3ccccc3c2)C1 (stereo not drawn),-28.2%,43.0*,2.9%,2.1%,27.1*
Cc1ccc(NC(=O)CSc2nc(C3CCCC3)nc3c2c(=O)n(C)c(=O)n3C)c(C)c1,/,/,/,-1.6%,/
CCCc1nc2nc(C)c(NS(=O)(=O)c3ccc(C)c(C)c3)c(=O)n2[nH]1,/,/,/,4.0%,/
